Experimental data as given in the supplement of paper PMC9254222.
Whole data set: some 1,100 compounds, median “Renilla luciferase signal (cell health) relative to plate median” near 0.97, cut for the highest 2% near 1.6. What follows is part of a selection rich in the highest values, with near analogues and random picks from the rest.

System: HEK293T (UBE3A T485A transfected, BAR Wnt reporter)
Assay: Renilla luciferase signal (cell health) relative to plate median (fold (linear ratio)); higher = higher Renilla signal
Conditions: 24 h
Method in brief: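 HEK293T cells carrying a transfected BAR firefly luciferase Wnt reporter, TK-Renilla and an expression plasmid were exposed to chemicals at 0.01–100 uM for 24 h, with dosing four hours after transfection. Readout used Dual-Glo luciferase. The firefly/Renilla ratio defined Wnt activity and raw Renilla defined cell health, each median-centred per plate. Figures are means of four biological replicates.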

SMILES | Renilla luciferase signal (concentration: 0.01 uM) | Renilla luciferase signal (concentration: 0.1 uM) | Renilla luciferase signal (concentration: 1 uM) | Renilla luciferase signal (concentration: 10 uM) | Renilla luciferase signal (concentration: 100 uM)
CC(C)(C)c1ccc(CSc2cnn(C(C)(C)C)c(=O)c2Cl)cc1 [Pyridaben] | 1.05 | 0.947 | 0.477 | 0.233 | 0.172
OC(c1ccc(Cl)cc1)(c1cncnc1)c1ccccc1Cl (stereo not drawn) [Fenarimol] | 1.21 | 0.875 | 0.953 | 0.942 | 0.199
CC(C)(C)C(O)C(Oc1ccc(Cl)cc1)n1cncn1 (stereo not drawn) [Triadimenol] | 1.01 | 0.885 | 0.844 | 0.906 | 0.699
COC(=O)NS(=O)(=O)c1ccc(N)cc1 [Asulam] | 1.08 | 1.11 | 0.923 | 0.97 | 2
COc1cc(-c2ccc(N)c(OC)c2)ccc1N.Cl.Cl [3,3'-Dimethoxybenzidine dihydrochloride] |  | 0.847 | 0.823 | 0.799 | 0.158
COP(=S)(OC)SCN1C(=O)c2ccccc2C1=O [Phosmet] |  | 0.82 | 0.838 | 0.713 | 0.82
CNC(=O)N(C)c1nnc(C(C)(C)C)s1 [Tebuthiuron] | 1.19 | 0.795 | 1.02 | 0.738 | 1.26
Oc1cccc2cccnc12 [8-Hydroxyquinoline] |  | 0.779 | 0.797 | 0.764 | 0.0228
O=[N+]([O-])/N=C1\NCCN1Cc1ccc(Cl)nc1 [Imidacloprid] | 0.993 | 1.11 | 0.934 | 0.949 | 1.15
CCOC(=O)C(Cl)Cc1cc(-n2nc(C)n(C(F)F)c2=O)c(F)cc1Cl (stereo not drawn) [Carfentrazone-ethyl] | 0.995 | 1.11 | 0.895 | 0.956 | 1.9
COCCOCCO [Diethylene glycol monomethyl ether] |  | 1.01 | 0.991 | 1.01 | 1.32
C[Si](Cn1cncn1)(c1ccc(F)cc1)c1ccc(F)cc1 [Flusilazole] | 1.03 | 1.08 | 1.03 | 0.986 | 0.258
O=C(O)c1cc(Oc2ccc(C(F)(F)F)cc2Cl)ccc1[N+](=O)[O-] [Acifluorfen] | 1.17 | 1.25 | 0.942 | 1.02 | 1.67
NC1=NC(O)C2C3OC4(O)OC(C(O)C2(N1)C4O)C3(O)CO (stereo not drawn) [Tetrodotoxin (TTX)] | 1.02 | 0.976 | 0.904 | 1.03 | 2.57
CC(C)C1(C)N=C(c2ncccc2C(=O)O)NC1=O (stereo not drawn) [Imazapyr] | 0.822 | 0.714 | 0.895 | 0.959 | 1.42
CCSC(=O)N(CC)C1CCCCC1 [Cycloate] | 0.797 | 0.996 | 0.924 | 1.01 | 1.15
Nc1ccc(Cc2ccc(N)cc2)cc1 [4,4'-Methylenedianiline] |  | 0.803 | 0.812 | 0.825 | 0.725
CN1COCN(Cc2cnc(Cl)s2)C1=N[N+](=O)[O-] [Thiamethoxam] | 1.14 | 1.09 | 1.1 | 0.959 | 2.15
CC(C)OC(=O)Nc1cccc(Cl)c1 [Chlorpropham] | 0.728 | 0.618 | 0.828 | 0.81 | 0.766
Clc1ccc(C(c2ccc(Cl)cc2)C(Cl)(Cl)Cl)cc1 |  | 0.841 | 0.863 | 0.92 | 0.995

SMILES | Renilla luciferase signal (concentration: 0.01 uM) | Renilla luciferase signal (concentration: 0.1 uM) | Renilla luciferase signal (concentration: 1 uM) | Renilla luciferase signal (concentration: 10 uM) | Renilla luciferase signal (concentration: 100 uM)
Cc1nc(N(C)C)nc(OC(=O)N(C)C)c1C [Pirimicarb] | 1.09 | 1.09 | 1.1 | 1.21 | 2.4
Nc1ccc(Cl)cc1N [4-Chloro-1,2-diaminobenzene] |  | 1.05 | 0.965 | 0.612 | 0.0486
COC(=O)C(C)Oc1ccc(Oc2ccc(Cl)cc2Cl)cc1 (stereo not drawn) [Diclofop-methyl] | 1.01 | 0.869 | 0.732 | 0.936 | 2.15
O=C([O-])C(F)(F)C(F)(F)C(F)(F)C(F)(F)C(F)(F)C(F)(F)C(F)(F)F.[NH4+] [PFOA, ammonium salt] |  | 0.839 | 0.971 | 0.797 | 0.224
CCNc1nc(Cl)nc(NC(C)(C)C)n1 [Terbutylazine] |  | 0.934 | 1.02 | 0.978 | 0.981
CCOP(=S)(OCC)OC(Cl)C(Cl)(Cl)Cl (stereo not drawn) [Chlorethoxyfos] | 0.648 | 0.673 | 0.754 | 0.769 | 1.03
COP(=S)(OC)Oc1nc(Cl)c(Cl)cc1Cl [Chlorpyrifos-methyl] | 1.5 | 1.18 | 1.01 | 1.04 | 0.838
CCC(C)(C)c1ccc(O)cc1 [4-(2-Methylbutan-2-yl)phenol] |  | 0.874 | 0.809 | 0.795 | 0.442
Cc1cccc(C)c1N [2,6-Dimethylaniline] |  | 0.815 | 0.773 | 0.833 | 0.897
CN(C)C(=S)[S-].[Na+] [Sodium dimethyldithiocarbamate] |  | 0.974 | 1.07 | 0.874 | 1.06
CCOC(=O)C(O)(c1ccc(Cl)cc1)c1ccc(Cl)cc1 [Chlorobenzilate] |  | 0.927 | 0.837 | 0.929 | 1.26
CCC[CH2][Sn]([Cl])([CH2]CCC)[CH2]CCC [Tributyltin chloride] |  | 0.598 | 0.574 | 0.235 | 0.0217
OCCCBr [3-Bromo-1-propanol] |  | 0.865 | 0.896 | 0.988 | 0.976
Cc1cc(Cc2ccc(N)c(C)c2)ccc1N [4,4'-Methylenebis(2-methylaniline)] |  | 1.07 | 1.1 | 0.902 | 0.647
O=C(Nc1ccccc1-c1ccc(Cl)cc1)c1cccnc1Cl [Boscalid] | 0.775 | 0.848 | 0.903 | 0.818 | 1.24
CC1C(c2ccc(Cl)cc2)SC(=O)N1C(=O)NC1CCCCC1 (stereo not drawn) [Hexythiazox] | 0.957 | 0.999 | 0.929 | 0.977 | 0.244
CCC(C)(C)c1ccc(O)c(C(C)(C)CC)c1 [2,4-Bis(2-methylbutan-2-yl)phenol] |  | 1.05 | 1.07 | 0.955 | 1.13
COP(=O)(OC)OC=C(Cl)Cl [Dichlorvos] | 1.12 | 0.778 | 0.818 | 0.853 | 0.717
CCC(C)(CC)c1cc(NC(=O)c2c(OC)cccc2OC)on1 [Isoxaben] | 0.906 | 0.789 | 0.94 | 0.964 | 0.549
